Source: PubChem BioAssay (NCI)
The panel holds about 79,000 compounds, 15% with a hit somewhere; the sample as a whole holds those more often. Values without a mark were called inactive. The source made the active and inactive calls. Cut-off read from the data, not from the text of the source: active = growth inhibition above about 70%; inactive = the rest.

Legend:
[1] = NCI Yeast Anticancer Drug Screen. Data for the rad50 strain (AID 155);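 note: 0% = growth of vehicle-only cultures of the same strain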; conditions: S. cerevisiae rad50 strain growth inhibition, active compounds read high
Summary of the method: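 Readout: growth inhibition relative to vehicle-treated cultures. Compound exposure was carried out in a genetically defined yeast strain deficient in DNA damage repair.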

[2] = NCI Yeast Anticancer Drug Screen. Data for the mec2-1 strain (AID 157); conditions: S. cerevisiae mec2-1 strain, active compounds read high
Summary of the method: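 Readout is yeast growth inhibition, normalised to vehicle-treated controls, in the mec2-1 strain exposed to compound.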

[3] = NCI Yeast Anticancer Drug Screen. Data for the sgs1 mgt1 strain (AID 161);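 note: 0% = growth of cultures given vehicle only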; conditions: S. cerevisiae sgs1 mgt1 strain, active compounds read high
Summary of the method: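 Yeast cells carrying a defined DNA-repair defect were exposed to test compounds. Growth inhibition was measured relative to vehicle-treated controls.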

[4] = NCI Yeast Anticancer Drug Screen. Data for the cln2 rad14 strain (AID 165);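 note: 0% = growth equal to vehicle treated cultures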; conditions: S. cerevisiae cln2 rad14 strain, active compounds read high
Summary of the method: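 Relative to vehicle controls, growth inhibition of compound-treated cln2 rad14 yeast was recorded.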

[5] = NCI Yeast Anticancer Drug Screen. Data for the bub3 strain (AID 167); conditions: S. cerevisiae bub3 mutant strain, active compounds read high
Summary of the method: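 Readout: yeast growth inhibition, expressed relative to vehicle-only wells. The test organism is a mutant strain from a panel with lesions in DNA repair or checkpoint genes.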

[6] = NCI Yeast Anticancer Drug Screen. Data for the mlh1 rad18 strain (AID 175); conditions: S. cerevisiae mlh1 rad18 strain growth inhibition, active compounds read high
Summary of the method: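 Test agents were incubated with a yeast strain of defined genotype (DNA damage repair defect). Inhibition of growth was derived by comparison with vehicle-exposed cultures.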

[7] = at 5.0 µM (retest, dose inferred, filed as 0.5)
[8] = at 50.0 µM (retest, dose inferred, filed as 5.0)

| Structure (SMILES) | growth inhibition [1, 7] | growth inhibition [1, 8] | growth inhibition ([1]; at 50.0 µM) | growth inhibition [2, 7] | growth inhibition [2, 8] | growth inhibition ([2]; at 50.0 µM) | growth inhibition [3, 7] | growth inhibition [3, 8] | growth inhibition ([3]; at 50.0 µM) | growth inhibition [4, 7] | growth inhibition [4, 8] | growth inhibition ([4]; at 50.0 µM) | growth inhibition [5, 7] | growth inhibition [5, 8] | growth inhibition ([5]; at 50.0 µM) | growth inhibition [6, 7] | growth inhibition [6, 8] | growth inhibition ([6]; at 50.0 µM) |
| --- | --- | --- | --- | --- | --- | --- | --- | --- | --- | --- | --- | --- | --- | --- | --- | --- | --- | --- |
| OC1C2CCC1C1C3C=CC(C3)C21 (configuration not stated) | 1% | 91% (active) | 84.8% (active) | 5% | 93% (active) | 62.2% | 11% | 88% (active) | 42.4% | -3% | 38% | 70.2% (active) | 11% | 85% (active) | 52.1% | -1% | 94% (active) | 83% (active) |
| Nc1ccccc1CC(c1c[nH]c2ccccc12)c1c[nH]c2ccccc12 | 4% | 7% | 94% (active) | 1% | 17% | 95% (active) | 1% | 10% | 94.4% (active) | 93% (active) | -7% | 90.5% (active) | 2% | 26% | 93% (active) | 4% | 27% | 93.8% (active) |
| CCCCCC(=O)NNc1ccccc1 | 18% | 89% (active) | 85.3% (active) | 1% | 76% (active) | 42.6% | 5% | 48% | 80% (active) | 0% | 51% | 78% (active) | 9% | 95% (active) | 83.1% (active) | 22% | 93% (active) | 90.8% (active) |
| O=C1C(=O)c2cc(Br)cc([N+](=O)[O-])c2-c2ccc(Br)cc21 | 68% | 96% (active) | 95.5% (active) | 52% | 96% (active) | 98.3% (active) | 83% (active) | 93% (active) | 97.1% (active) | 21% | 92% (active) | 96.6% (active) | 38% | 94% (active) | 98.3% (active) | 89% (active) | 97% (active) | 98.4% (active) |
| C/C(=N\NC(=S)Nc1ccc([N+](=O)[O-])cc1)c1nc2ncccc2[nH]1 | -8% | 71% (active) | 72.3% (active) | -22% | 89% (active) | 61% | -14% | 70% (active) | 62.2% | 5% | 93% (active) | 67.2% | -35% | 95% (active) | 75.5% (active) | 4% | 92% (active) | 60.1% |
| COC1=C(C)C(=O)C2=C(C1=O)C1C3CC4=C(C(=O)C(OC)=C(C)C4=O)C(CNC(=O)C(C)=O)N3C(C#N)C(C2)N1C (configuration not stated) | 78% (active) | 98% (active) | 90.2% (active) | 53% | 99% (active) | 92% (active) | 35% | 99% (active) | 91.7% (active) | 88% (active) | 96% (active) | 89.6% (active) | 22% | 98% (active) | 90.2% (active) | 51% | 99% (active) | 88.3% (active) |
| CCC(C)SC1SCC2C(=O)N(C)C3(CC3C)C(=O)OCC(NC(=O)c3nc4ccccc4cc3O)C(=O)NC(C)C(=O)N(C)C1C(=O)N(C)C1(CC1C)C(=O)OCC(NC(=O)c1nc3ccccc3cc1O)C(=O)NC(C)C(=O)N2C (configuration not stated) | 98% (active) | 89% (active) | 89.7% (active) | 99% (active) | 92% (active) | 91.9% (active) | 80% (active) | 93% (active) | 92.4% (active) | 79% (active) | 94% (active) | 88.7% (active) | 75% (active) | 93% (active) | 91.2% (active) | 94% (active) | 84% (active) | 89.8% (active) |
| CC(C)OC(=O)CCCCCC1CCCCC1 | 6% | 9% | 0.95% | -2% | 2% | 13.5% | 3% | 11% | 1.4% | 10% | 6% | 31.7% | 8% | 3% | -0.25% | 4% | 7% | 8.8% |
| CCC(=O)OC1CCC(C2CCCCC2)CC1 (configuration not stated) | 3% | 8% | -4.95% | 1% | 2% | -9.55% | 2% | 5% | 16.7% | 5% | 7% | -21.2% | 65% | 70% (active) | 61.1% | 4% | 10% | 36.8% |
